Experimental findings from PubChem BioAssay (NCI) are described below.

Compounds without any hit were thinned out: in the full panel of roughly 83,000, 20% have a hit.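 Step 1: grow cells in 96-well plates. Step 2: add test compound at a single concentration. Step 3: incubate 48 h. Step 4: record percent growth.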 Values without a mark were called inactive. Activity calls are given as the source filed them. How the source made its calls: active means growth percent below 10; inactive means the rest.

Among the test systems are SR leukemia; RPMI-8226 leukemia; OVCAR-8 ovarian; OVCAR-5 ovarian; OVCAR-4 ovarian; SK-OV-3 ovarian; IGROV1 ovarian; OVCAR-3 ovarian; HS 578T breast; NCI/ADR-RES ovarian.
What all share (assay): NCI-60 one-dose screen, 48 h (100 = growth as untreated, 0 = no growth, -100 = all killed)
What all share (conditions): 10 µM unless noted

`CC(=O)N1N=C(c2cccc(Nc3ccncc3)c2)CC1c1ccc2c(c1)OCO2` (stereo not given): the growth with SR leukemia was 31.5%; in the experiment on RPMI-8226 leukemia, 78.3%; with OVCAR-8 ovarian, 91.4%; in the experiment with OVCAR-5 ovarian, 94.1%; in the experiment with OVCAR-4 ovarian, 90.3%; with SK-OV-3 ovarian, 78.3%. For the same compound, the growth in the experiment with IGROV1 ovarian is 91.9%; with OVCAR-3 ovarian, 96%; with HS 578T breast it was 80%; in the experiment on NCI/ADR-RES ovarian, 97.2%.

As for `CCCCN(CCCC)CCc1c(C)cc(C)c(CCN(CCCC)CCCC)c1O`, the growth in the experiment with SR leukemia is 25.8%; in the experiment with RPMI-8226 leukemia, 1.92% (active); in the experiment with OVCAR-8 ovarian it was 47.5%; in the experiment with OVCAR-5 ovarian it was 45.6%; in the experiment with OVCAR-4 ovarian, 30.8%; in the experiment with SK-OV-3 ovarian, 25.5%. In addition, the growth in the experiment with IGROV1 ovarian was 32.9%; with OVCAR-3 ovarian it was 14.7%; with HS 578T breast, 58.3%; with NCI/ADR-RES ovarian, 75.7%.

As to `O=S(=O)(NCCNc1nccc(-c2c(-c3ccc(F)c(O)c3)nc3sccn23)n1)c1ccccc1`, the growth with SR leukemia is 35.8%; in the experiment on RPMI-8226 leukemia it was 41%; with OVCAR-8 ovarian it was 67.6%; in the experiment on OVCAR-5 ovarian it was 115%; with OVCAR-4 ovarian it was 92.8%; with SK-OV-3 ovarian it was 85.9%. For the same compound, the growth was 68.9% in the experiment with IGROV1 ovarian, 81.6% in the experiment with OVCAR-3 ovarian, 82.1% in the experiment on HS 578T breast and 106% in the experiment with NCI/ADR-RES ovarian.

As for `COc1cc(CNC(=O)CCCCC[P+](c2ccccc2)(c2ccccc2)c2ccccc2)c(OC)c2c1OCO2`, the growth with SR leukemia was 22.9%; in the experiment on RPMI-8226 leukemia, 1.67% (active); with OVCAR-8 ovarian, 75.3%; in the experiment on OVCAR-5 ovarian, 99.5%; in the experiment on OVCAR-4 ovarian, 23.7%; in the experiment with SK-OV-3 ovarian, 127%. Also, the growth was 41.8% in the experiment with IGROV1 ovarian, 44.5% in the experiment on OVCAR-3 ovarian, 78% in the experiment on HS 578T breast and 105% in the experiment on NCI/ADR-RES ovarian.

`CN(C)Cc1c(-c2ccccc2)[nH]c2ccccc12`: the growth was 95.6% with SR leukemia; 85.7% with RPMI-8226 leukemia; 102% in the experiment on OVCAR-8 ovarian; 96.1% in the experiment with OVCAR-5 ovarian; 117% with OVCAR-4 ovarian; 81.7% in the experiment on SK-OV-3 ovarian. The growth in the experiment with IGROV1 ovarian was 110%; with OVCAR-3 ovarian, 103%; with HS 578T breast, 100%; with NCI/ADR-RES ovarian, 98.2%.

Turning to `O=C(CN1CCOCC1)Nc1ccc2ncnc(Nc3ccc(OCc4cccc(F)c4)c(Cl)c3)c2c1`, the growth in the experiment on SR leukemia was 64.3%; with RPMI-8226 leukemia, 44.7%; with OVCAR-8 ovarian, 63.1%; with OVCAR-5 ovarian it was 69.2%; in the experiment on OVCAR-4 ovarian it was 72%; with SK-OV-3 ovarian, 6.86% (active). In addition, the growth with IGROV1 ovarian was 23.2%; with OVCAR-3 ovarian it was 58%; in the experiment on HS 578T breast, 100%; in the experiment on NCI/ADR-RES ovarian, 44.7%.

As to `Cc1nc2sc(C(=O)Nc3cccc(Br)c3)c(N)c2cc1C(=O)c1ccc(C(F)(F)F)cc1`, the growth in the experiment on SR leukemia was 47%; in the experiment with RPMI-8226 leukemia it was 88.6%; in the experiment with OVCAR-8 ovarian it was 72.7%; with OVCAR-5 ovarian, 82.3%; with OVCAR-4 ovarian, 6.24% (active); in the experiment with SK-OV-3 ovarian, 91.7%. Further, the growth is 73.8% with IGROV1 ovarian, 83.2% with OVCAR-3 ovarian, 40.7% in the experiment on HS 578T breast and 80.7% in the experiment with NCI/ADR-RES ovarian.

For `COc1c(Cl)cc(Cl)c2ccc(C=C3C(=O)NC(=S)NC3=O)nc12`, the growth was 99% in the experiment on SR leukemia; 105% in the experiment with RPMI-8226 leukemia; 109% in the experiment with OVCAR-8 ovarian; 109% in the experiment with OVCAR-5 ovarian; 109% in the experiment on OVCAR-4 ovarian; 106% in the experiment with SK-OV-3 ovarian. Also, the growth with IGROV1 ovarian is 108%; with OVCAR-3 ovarian, 103%; in the experiment on HS 578T breast, 102%; in the experiment on NCI/ADR-RES ovarian it was 100%.

For the compound `CCCC1C(C(=O)OCC)=C(N)Oc2cc(O)ccc21` (stereo not given), the growth was 90.1% with SR leukemia; 98.5% in the experiment on RPMI-8226 leukemia; 107% with OVCAR-8 ovarian; 108% with OVCAR-5 ovarian; 89.3% with OVCAR-4 ovarian; 88.3% with SK-OV-3 ovarian. Moreover, the growth was 76.4% in the experiment on IGROV1 ovarian, 96.6% with OVCAR-3 ovarian, 101% with HS 578T breast and 94.3% in the experiment on NCI/ADR-RES ovarian.

On to `CC(=O)[C@@H]1CC[C@]2(C(=O)n3ccnc3)CC[C@]3(C)[C@H](CC[C@@H]4[C@@]5(C)Cc6c([nH]c7ccccc67)C(C)(C)[C@@H]5CC[C@]43C)[C@@H]12`, for which the growth is 77.7% in the experiment on SR leukemia; 72.7% with RPMI-8226 leukemia; 90.7% with OVCAR-8 ovarian; 105% with OVCAR-5 ovarian; 85.2% in the experiment on OVCAR-4 ovarian; 98.3% in the experiment with SK-OV-3 ovarian. Also, the growth in the experiment on IGROV1 ovarian is 42.6%; in the experiment on OVCAR-3 ovarian, 79.5%; in the experiment with HS 578T breast, 87.1%; with NCI/ADR-RES ovarian it was 90%.

Take `CN1CCN(Cc2ccc(NC(=O)c3cncc(C#Cc4cnccc4C(F)(F)F)c3)cc2C(F)(F)F)CC1`: the growth in the experiment on SR leukemia is 37.3%; in the experiment with RPMI-8226 leukemia, 70.6%; with OVCAR-8 ovarian it was 92.2%; in the experiment with OVCAR-5 ovarian, 67.4%; in the experiment with OVCAR-4 ovarian, 59.2%; in the experiment on SK-OV-3 ovarian it was 89%. The growth was 58.3% in the experiment with IGROV1 ovarian, 105% with OVCAR-3 ovarian, 53% in the experiment on HS 578T breast and 85.8% in the experiment on NCI/ADR-RES ovarian.

`COc1cccc(CNCCN2C(=O)c3ccc4c5c(ccc(c35)C2=O)C(=O)N(CCNCc2cccc(OC)c2)C4=O)c1`: the growth in the experiment with SR leukemia was -27.8% (active); in the experiment with RPMI-8226 leukemia it was -14.8% (active); in the experiment with OVCAR-8 ovarian it was 68.3%; in the experiment with OVCAR-5 ovarian, 120%; in the experiment with OVCAR-4 ovarian, 75.9%; in the experiment with SK-OV-3 ovarian, 114%. Moreover, the growth is 75.9% with IGROV1 ovarian, 24.6% with OVCAR-3 ovarian, 121% in the experiment with HS 578T breast and 88.8% in the experiment on NCI/ADR-RES ovarian.

With `CCCCCN1C=C/C(=C\C(=O)N(C)c2cccc3ccccc23)c2ccccc21`, the growth was 81.5% in the experiment on SR leukemia; 78.5% in the experiment on RPMI-8226 leukemia; 98.4% with OVCAR-8 ovarian; 109% with OVCAR-5 ovarian; 86.5% in the experiment on OVCAR-4 ovarian; 99.6% in the experiment with SK-OV-3 ovarian. Moreover, the growth in the experiment with IGROV1 ovarian is 93.7%; in the experiment with OVCAR-3 ovarian, 96.9%; in the experiment on HS 578T breast, 99.9%; with NCI/ADR-RES ovarian it was 106%.

On to `O=C(N/N=C/c1ccncc1)c1ccccc1Nc1cccc(C(F)(F)F)c1`, for which the growth in the experiment on SR leukemia was 4.74% (active); with RPMI-8226 leukemia it was 52.3%; in the experiment on OVCAR-8 ovarian, 79.1%; in the experiment on OVCAR-5 ovarian, 89.5%; with OVCAR-4 ovarian, 66%; with SK-OV-3 ovarian, 86.4%. In addition, the growth is 86.8% in the experiment with IGROV1 ovarian, 64.7% with OVCAR-3 ovarian, 103% in the experiment on HS 578T breast and 70.7% in the experiment with NCI/ADR-RES ovarian.

`N#Cc1c(Nc2ccccc2)nn2cc(-c3nc4ccccc4s3)c(N)nc12`: the growth in the experiment with SR leukemia is 74.3%; with RPMI-8226 leukemia it was 91.9%; with OVCAR-8 ovarian, 70.7%; in the experiment on OVCAR-5 ovarian, 88.5%; with OVCAR-4 ovarian, -13.7% (active); in the experiment on SK-OV-3 ovarian it was 90.2%. The growth in the experiment on IGROV1 ovarian is 65.5%; in the experiment on OVCAR-3 ovarian, 97%; with HS 578T breast, 64.3%; with NCI/ADR-RES ovarian, 50.6%.

For `Fc1ccc(C2CC(c3cccc(Nc4ccncc4)c3)=NN2c2ccccc2)cc1` (stereo not given), the growth is 2.49% (active) in the experiment with SR leukemia; 1.2% (active) in the experiment with RPMI-8226 leukemia; 55.1% with OVCAR-8 ovarian; 85.3% with OVCAR-5 ovarian; 51.9% in the experiment with OVCAR-4 ovarian; 70.8% with SK-OV-3 ovarian. Besides, the growth in the experiment on IGROV1 ovarian is 44%; with OVCAR-3 ovarian it was 64%; with HS 578T breast, 73.1%; with NCI/ADR-RES ovarian it was 73%.

As to `CCOC(=O)c1ccc(Nc2ccnc(SCC(=O)c3ccc(C#N)cc3)n2)cc1`, the growth was 54.1% in the experiment with SR leukemia; 20.4% in the experiment with RPMI-8226 leukemia; 22.8% in the experiment on OVCAR-8 ovarian; 107% with OVCAR-5 ovarian; 65.2% in the experiment with OVCAR-4 ovarian; 101% in the experiment with SK-OV-3 ovarian. For the same compound, the growth was 79% with IGROV1 ovarian, 79.1% in the experiment with OVCAR-3 ovarian, 92.1% in the experiment on HS 578T breast and 41.5% in the experiment on NCI/ADR-RES ovarian.

Consider `CC(O)(CO)c1ccccc1` (stereo not given), for which the growth in the experiment with SR leukemia was 112%; with RPMI-8226 leukemia, 113%; in the experiment on OVCAR-8 ovarian it was 100%; in the experiment on OVCAR-5 ovarian, 94.9%; in the experiment on OVCAR-4 ovarian, 103%; in the experiment on SK-OV-3 ovarian it was 106%. Moreover, the growth in the experiment with IGROV1 ovarian is 97.2%; in the experiment on OVCAR-3 ovarian, 112%; in the experiment on HS 578T breast it was 100%; in the experiment with NCI/ADR-RES ovarian, 103%.

Regarding `COc1cc2ncnc(Nc3ccc(C(=O)/C=C/c4ccc(C(F)(F)F)cc4F)cc3)c2cc1OC`, the growth with SR leukemia is 63.4%; in the experiment on RPMI-8226 leukemia, 12.8%; in the experiment with OVCAR-8 ovarian, 101%; in the experiment with OVCAR-5 ovarian, 103%; with OVCAR-4 ovarian, 105%; in the experiment on SK-OV-3 ovarian it was 123%. For the same compound, the growth with IGROV1 ovarian is 94.2%; in the experiment with OVCAR-3 ovarian it was 101%; with HS 578T breast, 66.8%; in the experiment with NCI/ADR-RES ovarian, 102%.

Take `O=C(Nc1nc2ccc(S(=O)(=O)Nc3ccc(C4(C(F)(F)F)CC4)cc3)cc2[nH]1)c1cnccn1`: the growth in the experiment on SR leukemia was 20%; in the experiment with RPMI-8226 leukemia, 30.3%; in the experiment with OVCAR-8 ovarian, 55.4%; in the experiment with OVCAR-5 ovarian, 56.8%; in the experiment on OVCAR-4 ovarian, 46.1%; with SK-OV-3 ovarian, 58%. Also, the growth in the experiment on IGROV1 ovarian is 40.3%; in the experiment on OVCAR-3 ovarian, -18.6% (active); in the experiment with HS 578T breast, 17.6%; in the experiment with NCI/ADR-RES ovarian, 21%.
